PNC assembly inh – High Content Assay for Compounds that inhibit the Assembly of the Perinucleolar Compartment; PC3M PTB-GFP, PNC prevalence imaging, 16 h; active compounds read low; AID 2417, 2010; 3.1% of 140,000 active; activity change (PNC), negative = inhibition, % at 10 µM;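 active = readout at or below -70, meaning at least 70% loss of cells showing the perinucleolar compartment, a nuclear body marking cancer cells; inconclusive = readout between -30 and a set limit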;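 note: plate controls were DMSO wells for no effect and camptothecin positive control wells for full effect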
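PC3M cells stably expressing PTB-GFP, 750–1000 cells/well, treated 16 h at 37 °C with compound (23 nl of library stock), in duplicate. After paraformaldehyde fixation and Hoechst stain, imaged at 20x; PNC prevalence scored by image analysis.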
GLA spleen mod – qHTS Assay for Inhibitors and Activators of Human alpha-Galactosidase From Spleen Homogenate; Potency, µM (series often up to 80 µM), for inactives: top-dose activity change, negative = inhibition, actives largely listed as inhibitors; 0.008% of 240,000 active; human spleen homogenate, 4MU-alpha-Gal fluorescence, 40 min;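 note: potency is the fitted concentration of half-maximal effect; 0% = enzyme with vehicle and -100% = no enzyme basal signal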
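Human spleen homogenate (1 ug) as enzyme source, 4-methylumbelliferyl-alpha-D-galactopyranoside 1 mM final, citrate/phosphate pH 5.0 with 0.01% Tween-20. Compounds 40 min at 37C, NaOH/glycine stop; fluorescence Ex 365/Em 440, Hill-fit AC50.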
GLA inh pH 4.5 – qHTS Assay for Inhibitors of Human alpha-Galactosidase at pH 4.5. 230,000 tested, under 10 active. activity change, negative = inhibition, % at 105 µM. purified enzyme, 4-MU-alpha-Gal fluorescence, pH 4.5;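 note: 0% = full activity with enzyme and -100% = basal without enzyme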
12-hLO inh – qHTS Assay for Inhibitors of 12-hLO (12-human lipoxygenase); purified 12-hLO, xylenol orange hydroperoxide absorbance; Potency, µM (doses to about 57.1 µM), for inactives: at the highest dose activity change, negative = inhibition, hits mostly inhibitors; 0.12% of 150,000 active; note: potency is the fitted concentration of half-maximal effect; nearly all actives have a fitted effect of over 55% in size
Target sequence (P18054 whole entry, looked up): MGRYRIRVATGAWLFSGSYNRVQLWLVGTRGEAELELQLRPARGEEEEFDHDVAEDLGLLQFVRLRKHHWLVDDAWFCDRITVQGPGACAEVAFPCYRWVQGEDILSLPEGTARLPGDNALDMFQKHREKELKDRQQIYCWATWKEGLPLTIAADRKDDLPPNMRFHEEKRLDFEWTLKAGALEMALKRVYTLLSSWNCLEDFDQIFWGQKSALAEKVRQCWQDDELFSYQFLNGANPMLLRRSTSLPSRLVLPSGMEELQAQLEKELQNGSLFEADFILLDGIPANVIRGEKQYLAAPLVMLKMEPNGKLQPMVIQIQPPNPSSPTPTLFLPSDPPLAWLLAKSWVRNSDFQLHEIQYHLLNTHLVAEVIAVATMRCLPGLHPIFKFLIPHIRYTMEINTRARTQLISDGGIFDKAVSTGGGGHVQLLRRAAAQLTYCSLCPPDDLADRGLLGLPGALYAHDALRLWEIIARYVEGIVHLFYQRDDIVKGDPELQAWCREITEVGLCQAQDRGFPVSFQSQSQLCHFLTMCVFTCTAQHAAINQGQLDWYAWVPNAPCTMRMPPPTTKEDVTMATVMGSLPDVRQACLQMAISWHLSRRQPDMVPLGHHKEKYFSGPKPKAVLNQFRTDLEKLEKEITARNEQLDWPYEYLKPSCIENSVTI
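Hydroperoxide output read as Fe(III)-xylenol orange absorbance, 573-to-405 nm ratio, after 30 min reaction with 40 uM arachidonic acid. Enzyme: 150 nM purified human 12hLO, 15 min compound preincubation; 25 mM Hepes pH 7.0, room temperature.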
HPGD inh – qHTS Assay for Inhibitors of HPGD (15-Hydroxyprostaglandin Dehydrogenase); 15-hydroxyprostaglandin dehydrogenase [NAD(+)] (Homo sapiens), P15428; purified HPGD, NADH fluorescence kinetic, PGE2 substrate; Potency, µM, without a hit: at the highest dose activity change, negative = inhibition, hits mostly inhibitors; 4.3% of 150,000 active; AID 894, 2007; active = well fitted inhibition curve with a large enough effect, not every such curve was filed as active; inconclusive = small, poorly fitted or top-dose-only effect, or another doubt; inactive = no such curve, though single readings can be large or run the other way; note: potency is the fitted concentration of half-maximal effect
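20 nM HPGD preincubated 15 min at room temperature with compound in 50 mM Tris-HCl pH 8, 0.01% Tween 20. Started with 1 mM NAD+ and 30 uM prostaglandin E2; NADH fluorescence (360/450 nm) read 5 times over 30-s intervals, last minus first.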
ALDH1A1 inh – qHTS Assay for Inhibitors of Aldehyde Dehydrogenase 1 (ALDH1A1). AID 1030, 2008. Potency, µM (top dose mostly 75.3 µM), without a hit: at the top dose activity, negative = inhibition, hits mostly inhibitors. 7.3% of 220,000 active. Aldehyde dehydrogenase 1A1 (Homo sapiens), P00352. Purified ALDH1A1, NADH fluorescence, propionaldehyde substrate; active = well fitted inhibition curve with a large enough effect, not every such curve was filed as active; inconclusive = small, poorly fitted or top-dose-only effect, or another doubt; inactive = no such curve, though single readings can be large or run the other way;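 note: potency is the fitted concentration of half-maximal effect; plate controls were no enzyme wells and a reference inhibitor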
Starred values were filed as active, the others as inactive; ? = inconclusive; nt = no result given; [ ] = dose if it differs, or a comment. A selection: hits, their analogues and other compounds. The true share with any hit is near 10%. Unless noted, calls come from the whole dose curve; as a rule, active = well fitted curve in the direction sought with a large enough effect; inconclusive = small, poorly fitted or top-dose-only effect, or another doubt; inactive = no such curve, though single readings can be large; an effect the other way counts as inactive or inconclusive. Unless noted, % is set by controls: 0 for no effect and ±100 for the full control effect.

SMILES | PNC assembly inh | GLA spleen mod | GLA inh pH 4.5 | 12-hLO inh | HPGD inh | ALDH1A1 inh
COc1ccc(C(=O)N[C@H](C(=O)N2CCN(c3ccccc3F)CC2)C(C)C)cc1 | nt | 8% | 0 | nt | nt | ?
Cc1nnc(SCc2ccc(F)cc2)s1 | ? | 0% | 4 | -3% | -10% | 4%
Cc1ccccc1NC(=O)CSc1nc2cc3c(cc2cc1C)CCC3 | 20 | 6% | 8 | 4% | -8% | 1%
O=C1c2ccccc2C(O)(Cc2ccccc2)N1C1CCCCC1 (configuration not stated) | ? | -15% | 11 | -11% | -13% | 22µM*
CCCCn1c(SCC(=O)Nc2ccccc2C(F)(F)F)nc2ccsc2c1=O | ? | 0% | -3 | -1% | -15% | 28µM*
Cn1c(=O)[nH]c(=O)c2c1nc(Br)n2CCSc1nnnn1-c1ccccc1 | -19 | -5% | -5 | -5% | -7% | -3%
CC1CCCN(C(=O)CCc2ccccc2)C1 (configuration not stated) | -97* | -5% | -6 | -1% | 4.5µM* | -13%
NC(=O)C1CCN(C(=O)CSc2nc3ccccc3o2)CC1 | -128* | -15% | -5 | -3% | -6% | 19%
COc1ccc(CNC(=O)COC(=O)CC2CC3CCC2C3)cc1OC (configuration not stated) | 26 | 5% | 1 | -2% | -15% | 4%
O=C(OCCN1CCOCC1)C(c1ccccc1)c1ccccc1 | ? | 5% | -7 | 2% | -10% | 25µM*
Cc1cc(-c2n[nH]c(=S)n2/N=C/C(Cl)=C/c2ccccc2)n[nH]1 | 0 | -6% | -1 | -4% | 6.3µM* | ?
O=C(CSc1nnc(-c2ccncc2)o1)N1CCCC1 | nt | 2% | 0 | nt | nt | 14%
O=C1c2ccccc2C(=O)c2c(NC(=O)c3ccc4c5c(ncnc35)-c3ccccc3C4=O)cccc21 | nt | nt | nt | 3%[11.4 µM] | -2% | -1%[13.5 µM]
Cc1nn(Cc2cccc(C(N)=O)c2)c(C)c1Br | nt | -3% | -4 | nt | nt | 10%
COc1cccc(-c2nc(CS(=O)(=O)CC(=O)Nc3cc(C)ccc3C)c(C)o2)c1 | -119* | -1% | -7 | 2% | -13% | 2%
O=C(N[C@@]1(C(=O)O)C[C@@H]1c1ccccc1)c1ccccc1 | nt | nt | nt | 3%[11.4 µM] | -2% | 6%[13.5 µM]
O=S(=O)(NC(=S)NC1CCCCC1)c1ccc(Cl)cc1 | nt | -2% | 6 | nt | nt | 25µM*
CC(/C=N/n1c(-c2ccc(C)cc2)n[nH]c1=S)=C\c1ccco1 | -5 | -7% | -12 | -6% | 2.5µM* | ?
O=C(CCc1ccc(S(=O)(=O)NCc2ccccc2)cc1)NCC1CCCO1 (configuration not stated) | -106* | 5% | -3 | 0% | -6% | -1%
COC(=O)N1CCC2(CC1)CCN(c1ccccc1)CC2 | nt | 9% | nt | -4% | -2% | -4%
Cc1ccc(NC(=O)/C=C\C(=O)O)c([N+](=O)[O-])c1 | -6 | 6% | -5 | -1% | -7% | 13µM*
Cn1cc(CN2CCC(C(O)c3cccs3)CC2)c(-c2ccccc2F)n1 (configuration not stated) | nt | -1% | -2 | nt | nt | nt
O=C(COC(=O)C1CC1)c1c[nH]c2ccccc12 | -80* | 8% | 3 | -3% | -7% | -14%
Cc1ccc(/C=C2\SC(N3CCN(C(c4ccccc4)c4ccccc4)CC3)=NC2=O)o1 | -24 | 7% | -2 | -12% | 3.5µM* | -6%
CSCC[C@H](NC(=O)[C@H](CC(C)C)NC(=O)CNC(=O)[C@H](Cc1ccccc1)N(C)C(=O)[C@H](Cc1ccccc1)NC(=O)[C@H](CC(=O)O)NC(=O)[C@@H](N)CC(=O)O)C(N)=O | nt | -6% | nt | nt | nt | nt
SMILES | PNC assembly inh | GLA spleen mod | GLA inh pH 4.5 | 12-hLO inh | HPGD inh | ALDH1A1 inh
Cc1cccc(NC(=O)CSC2=NN3CCCC(=O)N=C3S2)c1C | nt | 3% | 3 | nt | nt | 32µM*
CC(C)C[C@@H](/C=C/S(C)(=O)=O)NC(=O)[C@H](CC(C)C)NC(=O)[C@H](CC(C)C)NC(=O)OCc1ccccc1 | nt | 13% | nt | nt | nt | ?
N#CC(c1ccc(Cl)nn1)c1ccccc1Cl (configuration not stated) | 8 | -1% | -4 | 8% | -12% | 4µM*
COc1ccc(C)cc1-n1nnnc1SCc1cn2ccsc2n1 | 26 | 3% | 2 | -5% | -1% | 14µM*
C=C(C)C(=O)C1CCCCC1 | nt | 8% | -12 | nt | -10% | 2%
CCOC(=O)C1=C(O)C(=O)N(Cc2ccccc2)CC1 | nt | -3% | -1 | nt | nt | -5%
CC(C)N(CCNC(=O)c1ccc(Cc2nc3ccccc3[nH]2)cc1)C(C)C | nt | nt | nt | -2% | -9% | ?
O=C(O)CCc1c2ccc(=O)c(O)c-2oc2c(O)c(O)ccc12 | nt | nt | nt | -29%[11.4 µM] | 2.8µM* | ?
CNC(=S)NCCCCc1cnc[nH]1 | nt | 5% | nt | nt | nt | nt
CCCCc1ccc(/C=C2\C(=O)c3ccccc3C(O)=C2C(=O)OCC)cc1 | 42 | -2% | 5 | -9% | 8.9µM* | ?
Oc1ccc(-c2nc(=S)[nH][nH]2)cc1 | -28 | 2% | -2 | ? | ? | ?
COc1c(-c2coc3cc4c(cc3c2=O)CC(O)C(C)(C)O4)ccc2c1C=CC(C)(C)O2 (configuration not stated) | nt | 14% | -14 | -20% | 16µM* | ?
Cc1ccc(-n2[nH]c(C)c(C=Nc3ccc(S(=O)(=O)Nc4nccs4)cc3)c2=O)cc1C | 5 | 1% | -5 | 0% | ? | 4%

High-throughput results as filed in PubChem BioAssay.
